High-throughput results: PubChem BioAssay, National Center for Advancing Translational Sciences (NCATS)
HT1080NT lethal – qHTS for induction of synthetic lethality in tumor cells producing 2HG: qHTS for the HT-1080-NT fibrosarcoma cell line; HT-1080-NT fibrosarcoma viability, CellTiter-Glo ATP luminescence, 48 h; Potency, µM (doses to about 46.1 µM), for inactives: at the highest dose activity, negative = less viability, actives largely listed as cytotoxic; hit rate 1.6% among 360,000;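 further: NT is the 2HG producing partner of a matched IDH1 knockdown line; 0% = DMSO-treated cells and -100% = media-only wells without cells; nearly all actives have a fitted effect of over 55% in size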
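Viability of the 2HG-overproducing fibrosarcoma line after 48 hours of compound exposure at 37 degrees C was determined by luminescence with CellTiter-Glo, and concentration-effect curves were then fitted and categorized.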
TDP1 cell CPT – qHTS for Inhibitors of human tyrosyl-DNA phosphodiesterase 1 (TDP1): qHTS in cells in presence of CPT; hit rate 12% among 420,000; chicken DT40 Tdp1-/-;hTDP1 cells + 20 nM CPT, ATP luminescence, 48 h; Potency, µM (titrated, usually from 46.2 µM), for inactives: at the highest dose activity change, negative = growth inhibition, most hits filed as inhibitors; further: nearly all actives have a fitted effect of over 55% in size
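Cell growth measured by CellTiter-Glo luminescence after a minimum 48 h, 37 C compound exposure with 20 nM CPT in Tdp1-knockout DT40 cells stably expressing hTDP1, seeded 400/well; qHTS titration format.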
KB-V1 cytotox – qHTS assay for MDR1-selective chemotherapeutics: Primary screen using the drug-selected MDR subline cells KB-V1; KB-V1 MDR cells viability, CellTiter-Glo, 72 h; Potency, µM (top dose mostly 46.1 µM), usual class: cytotoxic; hit rate 3.4% among 400,000; further: nearly all actives have a fitted effect of over 60% in size
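Potencies derive from concentration-effect curves fitted to normalized luminescence (CellTiter-Glo) of KB-V1 cells treated for 72 h at 37 degrees C in phenol-red-free DMEM containing 10% FBS.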
KB-3-1 tox – qHTS assay for MDR1-selective chemotherapeutics: Primary screen using the parental adenocarcinoma cell KB-3-1. AID 1347075, 2019. hit rate 1.4% among 400,000. Potency, µM (titrated, usually from 46.1 µM), most hits filed as cytotoxic. KB-3-1 viability, CellTiter-Glo ATP luminescence, 72 h; further: nearly all actives have a fitted effect of over 60% in size
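Parental KB-3-1 adenocarcinoma cells in phenol-red-free DMEM with 10% FBS were pin-treated with compounds at several concentrations, incubated 72 h at 37 °C, and viability read by CellTiter-Glo luminescence; concentration-effect curves were fitted after normalization.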
HT1080 IDH1KD tx – qHTS for induction of synthetic lethality in tumor cells producing 2HG: qHTS for the HT-1080-IDH1KD cell line; HT-1080 IDH1 knockdown viability, ATP luminescence, 48 h; Potency, µM (top dose mostly 46.1 µM), for inactives: at the highest dose activity, negative = toxicity, usual class: cytotoxic; hit rate 2% among 360,000;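 further: 0% = DMSO wells and -100% = cell-free medium wells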
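Using the IDH1-knockdown HT-1080 line run in the same batch and compound series as the NT line, viability after 48 h at 37 °C was determined by CellTiter-Glo luminescence and expressed as % activity.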
DT40 TDP1 no CPT – qHTS for Inhibitors of human tyrosyl-DNA phosphodiesterase 1 (TDP1): qHTS in cells in absence of CPT; DT40 Tdp1-/- hTDP1 cells, no CPT, ATP luminescence, 48 h; Potency, µM (doses to about 46.2 µM), without a hit: at the top dose activity change, negative = growth inhibition, most hits filed as inhibitors; hit rate 15% among 420,000; further: nearly all actives have a fitted effect of over 55% in size
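Seeded 400 DT40-hTDP1 cells/well (vehicle DMSO, no 20 nM CPT); pinned compounds; ≥48 hr at 37 °C; CellTiter-Glo luminescence as viability measure.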
An asterisk follows results filed as active; [ ] = dose if it differs, or a comment. This is a sample that favours compounds with a hit; in the whole collection about 19% have one here. The call rests on the fitted dose curve; in most records, active means well fitted curve in the direction sought with a large enough effect; inconclusive means small, poorly fitted or top-dose-only effect, or another doubt; inactive means no such curve, though single readings can be large; an effect the other way counts as inactive or inconclusive. Unless noted, on the % scale 0 is the no-effect control and ±100 the full control effect; potency means the concentration at half of the fitted maximal effect.

Screening O=C(CCC1CCCN(C(=O)c2cc3ccccc3o2)C1)NCc1ccc(F)c(F)c1 (configuration not stated) returned HT1080NT lethal 2%, TDP1 cell CPT 16µM*, KB-V1 cytotox inactive, KB-3-1 tox inactive, HT1080 IDH1KD tx 1% and DT40 TDP1 no CPT 16µM*.
For Cc1ccc(C(=O)CSc2nnc(CNc3nc(-c4ccccc4)cs3)n2C)cc1 the results were HT1080NT lethal -26%, TDP1 cell CPT inconclusive, KB-V1 cytotox inactive, KB-3-1 tox inactive, HT1080 IDH1KD tx -22% and DT40 TDP1 no CPT inconclusive.
`Cc1ccccc1CC(=O)Nc1ccc2c(c1)c(=O)n(C)n2-c1ccccc1F` gave HT1080NT lethal -7%, TDP1 cell CPT inconclusive, KB-V1 cytotox inactive, KB-3-1 tox inactive, HT1080 IDH1KD tx 0% and DT40 TDP1 no CPT -23%.
COC(=O)[C@@H]1C[C@@H](NC(=O)c2cnsn2)CN1Cc1ccc(Cl)cc1 was read as TDP1 cell CPT -13%[9.04 µM] and DT40 TDP1 no CPT -15%.
COc1ccc(-c2nc3n(c(=O)c2C#N)CCS3)cc1 was read as HT1080NT lethal 13%, TDP1 cell CPT 2%, KB-V1 cytotox inactive, KB-3-1 tox inactive, HT1080 IDH1KD tx -1% and DT40 TDP1 no CPT 3%.
For COCCCNC(=S)Nc1ccc(S(=O)(=O)Nc2cc(OC)nc(OC)n2)cc1 the results were HT1080NT lethal -5%, TDP1 cell CPT 5%, HT1080 IDH1KD tx -10% and DT40 TDP1 no CPT -15%.
For Cc1ccc(-n2ncc3c(=O)n(CC(=O)N4CCN(C(=O)c5ccco5)CC4)cnc32)cc1 the results were HT1080NT lethal 3%, TDP1 cell CPT -6%, KB-V1 cytotox 12µM*, KB-3-1 tox inactive, HT1080 IDH1KD tx -5% and DT40 TDP1 no CPT -26%.
CSc1ccc(C2C(C#N)=C(N)Oc3c2ccc(=O)c2c(C)oc(C)c32)cc1 (configuration not stated) was read as HT1080NT lethal inconclusive, TDP1 cell CPT 18µM*, KB-V1 cytotox inactive, KB-3-1 tox inactive, HT1080 IDH1KD tx inconclusive and DT40 TDP1 no CPT 16µM*.
COc1ccccc1CCNC(=O)CCn1c(=O)c2cccn2c2ccc(F)cc21 was read as HT1080NT lethal 1%, TDP1 cell CPT 23µM*, KB-V1 cytotox inactive, KB-3-1 tox inactive, HT1080 IDH1KD tx 11% and DT40 TDP1 no CPT 12µM*.
`Cc1cc(Cl)ccc1N=C1N=C(N)c2ccccc21` gave HT1080NT lethal 23µM*, TDP1 cell CPT inconclusive, KB-V1 cytotox inactive, KB-3-1 tox inactive, HT1080 IDH1KD tx inconclusive and DT40 TDP1 no CPT inconclusive.
Screening CCC(c1ccccc1)c1noc(CCN(CC)CC)n1 (configuration not stated) returned HT1080NT lethal 9%, TDP1 cell CPT inconclusive, KB-V1 cytotox inactive, KB-3-1 tox inactive, HT1080 IDH1KD tx -9% and DT40 TDP1 no CPT inconclusive.
`COc1ccc(C(C(=O)NC(C)(C)C)N(Cc2ccc(C)cc2)C(=O)CCC(=O)Nc2cc(C)on2)cc1` (configuration not stated) gave HT1080NT lethal -18%, TDP1 cell CPT -39%, KB-V1 cytotox inactive, KB-3-1 tox inconclusive, HT1080 IDH1KD tx -22% and DT40 TDP1 no CPT inconclusive.
`Cc1ccc(-n2ncc(C(=O)NCCCN3CCCCC3)c2C2CCN(C(=O)OC(C)(C)C)CC2)c(C)c1` gave TDP1 cell CPT inconclusive, KB-V1 cytotox inactive, KB-3-1 tox inactive and DT40 TDP1 no CPT inconclusive.
CCOC(=O)c1cc(S(=O)(=O)Nc2cc(F)ccc2C)[nH]n1 was read as TDP1 cell CPT -25%, KB-V1 cytotox inactive, KB-3-1 tox inactive and DT40 TDP1 no CPT 2%.
For O=C(Nc1ccc(Cl)cc1)N1CCOC12CCCCC2 the results were HT1080NT lethal 18%, TDP1 cell CPT -5%, KB-V1 cytotox inactive, KB-3-1 tox inactive, HT1080 IDH1KD tx 14% and DT40 TDP1 no CPT 3%.
For COc1ccccc1CNC(=O)Nc1nc(C(N)CCc2ccccc2)cs1 (configuration not stated) the results were HT1080NT lethal inconclusive, TDP1 cell CPT 18µM*, KB-V1 cytotox inactive, KB-3-1 tox inconclusive, HT1080 IDH1KD tx 18µM* and DT40 TDP1 no CPT 18µM*.
`CC(C)NC(=O)N(C)C[C@H]1OCCCC[C@H](C)Oc2ccc(NS(=O)(=O)c3ccccc3)cc2C(=O)N([C@H](C)CO)C[C@H]1C` gave HT1080NT lethal 13%, TDP1 cell CPT -1%, KB-V1 cytotox inactive, KB-3-1 tox inactive, HT1080 IDH1KD tx 1% and DT40 TDP1 no CPT 4%.
CCOC(=O)COc1ccc(/C=C(\C#N)c2nc3ccc(C)cc3[nH]2)cc1OC was read as TDP1 cell CPT inconclusive, KB-V1 cytotox inconclusive, KB-3-1 tox 18µM* and DT40 TDP1 no CPT inconclusive.
`O=[N+]([O-])c1ccc(-c2ccc(/C=N/O)o2)cc1` gave HT1080NT lethal -5%, TDP1 cell CPT -22%, KB-V1 cytotox inactive, KB-3-1 tox inactive, HT1080 IDH1KD tx -8% and DT40 TDP1 no CPT inconclusive.
Screening Oc1ccc(C=NNC(=S)Nc2ccc(F)cc2)c(O)c1 returned HT1080NT lethal inconclusive, TDP1 cell CPT -104%, KB-V1 cytotox inactive, KB-3-1 tox inconclusive, HT1080 IDH1KD tx 18µM* and DT40 TDP1 no CPT inconclusive.
CC(=O)N1CCCN(Cc2cn(-c3cc(C)ccc3C)nc2-c2ccccc2)CC1 was read as HT1080NT lethal -10%, TDP1 cell CPT 18µM*, KB-V1 cytotox inactive, KB-3-1 tox inactive, HT1080 IDH1KD tx -6% and DT40 TDP1 no CPT inconclusive.
For CCC1CCCCN1CCCNC(=O)c1cn(CC(C)C)c(=O)c2cc(OC)c(OC)cc12 (configuration not stated) the results were HT1080NT lethal -14%, TDP1 cell CPT 1%, KB-V1 cytotox inactive, KB-3-1 tox inconclusive, HT1080 IDH1KD tx -28% and DT40 TDP1 no CPT 1.8µM*.
Cc1ccc(Cc2c(-c3cccc(Cl)c3)nc3ccc(Cl)cn23)cc1 was read as HT1080NT lethal 2%, TDP1 cell CPT inconclusive, KB-V1 cytotox inactive, KB-3-1 tox inactive, HT1080 IDH1KD tx -1% and DT40 TDP1 no CPT inconclusive.
